Source: PubChem BioAssay AID686979 (National Center for Advancing Translational Sciences (NCATS), 2013)
“And” between values parts separate entries of the source, which are not always exact repeats. Identical values can stand only once. Hit rate of the full screen: of about 420,000 compounds, about 50,000 (12%) were called active. Another 26% or so got no clear call; they are omitted. This is one part of a sample in which actives are shown more often than they occur. Calls follow the shape of the dose curve; as a rule, active = well fitted inhibition curve with a large enough effect; inconclusive = small, poorly fitted or top-dose-only effect; inactive = flat fitted curve, though single readings scatter. The source holds several records for some structures; these can differ, active in one and inactive in another.

assay: qHTS for Inhibitors of human tyrosyl-DNA phosphodiesterase 1 (TDP1): qHTS in cells in presence of CPT; details: chicken DT40 Tdp1-/-;hTDP1 cells + 20 nM CPT, ATP luminescence, 48 h; series mostly up to 46.2 µM; activity change, negative = growth inhibition: at the top concentration; also: nearly all actives have a fitted effect of over 55% in size
Outline: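 Cell growth measured by CellTiter-Glo luminescence after a minimum 48 h, 37 C compound exposure with 20 nM CPT in Tdp1-knockout DT40 cells stably expressing hTDP1, seeded 400/well; qHTS titration format.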
% is scaled to controls: 0 for no effect and ±100 for the full control effect; potency is read from the fitted curve at half-maximal effect.

Structure (SMILES) | Potency | activity change, negative = growth inhibition
CC(=O)c1ccc(S(=O)(=O)NCCC(=O)N2CCN(c3ccccn3)CC2)cc1 | – | -17.9% (inactive)
Nc1nc2c(ncn2[C@@H]2O[C@H](CNS(=O)(=O)N3CCc4ccccc4C3)[C@@H](O)[C@H]2O)c(=O)[nH]1 | – | 10.7% (inactive)
CCC(=O)/C(=C(/O)c1ccccc1)c1nc2ccccc2[nH]1 | – | -24.3% (inactive)
CCOC(=O)N1CCN(C(=O)c2ccccc2N(Cc2ccccc2)S(=O)(=O)c2ccc(OC)cc2)CC1 | 2.91 µM (active) | –
O=C(NCCc1ccc(Cl)cc1)C1CCCN1C(=O)NCc1ccccc1 (centres undefined) | – | -19.2% (inactive)
CCN(CC)C(=O)C1=C(C)N(Cc2ccc(OC)cc2)C(=O)C(CC(=O)NCc2ccco2)C1 (centres undefined) | – | -18.4% (inactive)
COc1ccc2nc(C)cc(Nc3cccc(C(=O)O)c3)c2c1 | – | -14% (inactive)
O=C(O)CC(c1ccccc1F)N1Cc2ccccc2C1=O (centres undefined) | – | -6.62% (inactive)
COc1ccc2c(c1OC)C(=O)OC2Nc1nc(-c2ccccc2)cs1 (centres undefined) | 2.31 µM (active) | –
COc1cccc(CSc2nc3nc(C)cc(C)n3n2)c1 | – | -4.29% (inactive)
Cc1ccc(S(=O)(=O)NCCC(=O)NCc2ccc(Cl)cc2)cc1C | – | -13.5% (inactive)
CCCCCCCC/C=C\CCCCCCCC(=O)OC[C@H](CO)OC(C)=O | – | 0.476% [at 4.12 µM] (inactive)
COCCn1c(C)cc(C(=O)COC(=O)CNC(=O)c2ccco2)c1C | – | -17% (inactive)
CCOc1cc2[nH]c(=O)n(Cc3ccc(C(=O)NCCN(CC)CC)cc3)c(=O)c2cc1OCC | – | -21.8% (inactive)
CC(C)Sc1nc(N)nc2c1ncn2C1OC(CO)C(O)C1O (centres undefined) | – | -26.9% (inactive)
C/C(=N\Nc1ccc(Cl)nn1)c1ccccc1O | 0.58 µM (active) | –
CC(C)Cc1nnc(NC(=O)CN2C(=O)NC3(CCCCC3)C2=O)s1 | – | -7.33% (inactive)
CCCOc1ccc(C2c3c(-c4ccccc4O)n[nH]c3C(=O)N2Cc2cccnc2)cc1 (centres undefined) | 23.1 µM (active) | –
Cc1ccc(-n2ncc3c(N4CCC(C(N)=O)CC4)ncnc32)cc1 | – | -0.778% (inactive)
O=C(COC(=O)c1cc[n+]([O-])cc1)Nc1ccc(Cl)c(C(F)(F)F)c1 | – | -26% (inactive)
COc1ccc(N(CC(=O)Nc2ccc(F)c(F)c2)S(=O)(=O)c2c(C)[nH]c(=O)[nH]c2=O)cc1 | – | 2.44% (inactive)
O=c1c2ccccc2nc2n1C(CSc1ccc(Cl)cc1)CN2 (centres undefined) | – | -1.74% (inactive)
Cc1csc(-c2coc3cc(O[C@@H]4O[C@H](CO)[C@@H](O)[C@@H](O)[C@H]4O)ccc3c2=O)n1 | – | 8.48% [at 9.04 µM] (inactive)
CCOc1cccc(/C=N/NC(=S)NCCN2CCOCC2)c1O | 4.11 µM (active) | –
C/C(=N\OCC(=O)Nc1ccc(Br)cc1)c1cccs1 | – | -4.26% (inactive)

Structure (SMILES) | Potency | activity change, negative = growth inhibition
Cc1ccc(CNC(=O)CCC(=O)N2CC(C)Sc3ccccc32)cc1 (centres undefined) | – | -27.6% (inactive)
COc1ccc(Cl)cc1NC(=O)CCC(=O)c1ccc(C)cc1 | – | -25.1% (inactive)
COc1ccccc1C(c1nnnn1CC1CCCO1)N1CCN(c2ccccc2)CC1 (centres undefined) | – | -0.846% (inactive)
O=C(CCc1ccccc1)NNC(=O)COc1ccc(Cl)cc1 | – | 7.55% (inactive)
CCOC(=O)c1cc2c(nc1NC(=S)Nc1ccccc1)CC(C)(CC)OC2 (centres undefined) | – | 0.397% (inactive)
COc1ccc2c(c1)N(C)/C(=C1/SC(=S)N(NC(C)=O)C1=O)S2 | – | -12.3% (inactive)
COc1ccc(CCNC(=O)COc2ccc3c(c2)OCO3)cc1 | – | -12.7% (inactive)
C[C@H]1CCC(=O)N([C@H](CSc2ccccc2)Cc2ccccc2)CC1 | – | -13.2% (inactive)
COc1ccc(CCNC(=O)c2ccc(CS(=O)(=O)c3ccc(Br)cc3)o2)cc1OC | 20.6 µM (active) | –
COc1cc(NS(=O)(=O)c2ccc(NC(C)=O)cc2)cc(OC)c1 | 14.6 µM (active) | –
Cc1ccc(NC(=O)CCNC(=O)c2ccc([N+](=O)[O-])cc2)cc1S(=O)(=O)N1CCOCC1 | – | -17.7% (inactive)
COc1ccc(F)c(CN2CCC3(CCC(CNC(=O)c4ccn(C)n4)O3)CC2)c1 (centres undefined) | – | 7.32% (inactive)
NC(=O)c1nnsc1-c1ccc(-c2snnc2C(N)=O)cc1 | – | 4.47% (inactive)
C=CC[C@H](CC(=O)OC(C)(C)C)C(=O)OC[C@H]1CCCN1C(=O)[C@H](CC=C)CC(=O)N(CCO)Cc1ccccc1 | 16.4 µM (active) | –
Cc1nc2ccc(C(=O)N(C)CC3CCCN(CCc4ccc(Cl)cc4)C3)cc2[nH]1 (centres undefined) | – | -12.6% (inactive)
O=C(COc1ccc2oc3c(c2c1)CCCC3)Nc1ccccn1 | – | -1.19% (inactive)
O=C(c1ccc(Br)cc1)N(Cc1cccs1)c1ccc(F)cc1 | – | -0.898% (inactive)
CCCN1C(=O)C(Cc2nc3ccccc3c(=O)n2-c2ccccc2)c2cc(C)ccc21 (centres undefined) | inactive and 16.4 µM (active) | –
COc1ccc(Nc2nc(NCc3ccco3)nc(N/N=C/c3ccccc3Cl)n2)cc1 | 20.6 µM (active) | –
C=CCO/N=C(\C)c1c(O)c(C)c(-c2ccccc2)n(-c2ccccc2)c1=O | – | -8.1% (inactive)
Cc1cc(=O)oc2c3c(cc(OCC(=O)N[C@H](C(=O)O)c4ccccc4)c12)OC(C)(C)CC3 | – | 1.09% (inactive)
Cc1ccc(NC(=O)c2cc(-c3ccccc3O)n[nH]2)cc1C | – | -22% (inactive)
CC1CC(C)CN(CCCNC(=O)c2csc3c2CCCCC3)C1 (centres undefined) | – | -30% (inactive)
CSCCC(NC(=O)COc1ccccc1)C(=O)N1CCN(c2cccc(C(F)(F)F)c2)CC1 (centres undefined) | 16.4 µM (active) | –
